The record followed here is publication PMC10726135, “HNF4α isoforms regulate the circadian balance between carbohydrate and lipid metabolism in the liver”.

In all, about 18,000 sequences were measured (“log2 normalized intensity”: median about 0.39, highest 2% from about 6.6 on). The full list was thinned out, with the highest values kept by preference.

This experiment addresses T1, HNF4alpha2 (COS-7 nuclear extract) (Homo sapiens, UniProt P41235 1-474).
T1 sequence: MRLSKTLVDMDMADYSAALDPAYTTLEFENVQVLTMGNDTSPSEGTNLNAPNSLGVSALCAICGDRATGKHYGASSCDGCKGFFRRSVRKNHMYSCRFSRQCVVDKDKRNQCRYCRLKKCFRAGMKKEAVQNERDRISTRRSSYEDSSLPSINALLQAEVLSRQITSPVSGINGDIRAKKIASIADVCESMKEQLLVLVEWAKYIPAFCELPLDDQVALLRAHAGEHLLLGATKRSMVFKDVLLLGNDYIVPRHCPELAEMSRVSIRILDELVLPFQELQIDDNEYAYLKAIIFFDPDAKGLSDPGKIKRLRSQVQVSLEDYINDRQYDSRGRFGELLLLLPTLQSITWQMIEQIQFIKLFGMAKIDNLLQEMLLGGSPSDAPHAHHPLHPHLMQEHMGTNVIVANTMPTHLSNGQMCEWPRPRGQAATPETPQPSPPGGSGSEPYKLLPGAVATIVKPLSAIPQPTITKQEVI
As to the kind of experiment: protein-binding microarray; COS-7 nuclear extract on double-stranded Agilent 4x180k PBM; binding buffer, salt, pH and temperature not given in the material; high values mean tight binding. The note with it: chain copies: 2; label: 3' end of strand 1 on the slide; dsDNA, one strand shown. In short, it runs like this:
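Nuclear extracts from COS-7 cells expressing a transiently transfected human HNF4α isoform were put on a custom Agilent SurePrint G3 4x180k array carrying ~44,000 double-stranded ~60-nt test sequences in quadruplicate. Imaging used an Agilent G2565CA scanner at 2-µm resolution. Binding signal is the background-corrected, normalized gProcessedSignal from Agilent software.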
In the case of “TAAAACTGCAGATTGACTCAGGCATTCTGAGCCTAGGGAGATTAGAGTATCGGTCGA”, the binding signal turned out to be -0.529 log2 normalized intensity.
Consider “ATTGTGATTCCTGTGATACCTTCTTTGCCTGCCTAGGGAGATTAGAGTATCGGTCGA”, for which the binding signal came out at 1.13 log2 normalized intensity.
Turning to “GGCATTAATTCTTCTTTGAAAGTTTGGTGGGCCTAGGGAGATTAGAGTATCGGTCGA”, the binding signal was found to be 2.23 log2 normalized intensity.
As for “TCTGGGATGTTGGGAGGAGTGGACTTTGATGCCTAGGGAGATTAGAGTATCGGTCGA”, the binding signal was found to be 5.99 log2 normalized intensity.
On to “GACATGCAGTATGGGGACTTTGGACTCCTGGCCTAGGGAGATTAGAGTATCGGTCGA”, for which the binding signal worked out at 7.53 log2 normalized intensity.
For “TGGTTTTATGGTGTCTTATCTTCCTCTGGCGCCTAGGGAGATTAGAGTATCGGTCGA”, the binding signal amounted to 1.96 log2 normalized intensity.
Next, “CCCTCCTCCTTTTTTTCCCCTCCCTCAGCTGCCTAGGGAGATTAGAGTATCGGTCGA”: 3.64 log2 normalized intensity; “GCTCAGCTGGTTGCCCCTTTGACCCTCGGGGCCTAGGGAGATTAGAGTATCGGTCGA”: 6.11 log2 normalized intensity.
For “TCAAAGGGCTTAATCTTTCCTGCCTGCCGGGCCTAGGGAGATTAGAGTATCGGTCGA”, the binding signal stood at -0.693 log2 normalized intensity.
In the case of “CTAGTTAAGTCACTGGGCTGATGACCTTTGGCCTAGGGAGATTAGAGTATCGGTCGA”, the binding signal stood at 6.19 log2 normalized intensity.
Regarding “AAAGAGCCATGGACTGCTGACCTTTGAACCGCCTAGGGAGATTAGAGTATCGGTCGA”, the binding signal turned out to be 9.3 log2 normalized intensity.
“TTTGATCCTGATGACTGCAGAGCTTGCTCTGCCTAGGGAGATTAGAGTATCGGTCGA”: the binding signal amounted to -0.687 log2 normalized intensity.
Consider “TTTGTTGCCTCTTTTCTGCTTTTGGAATTTGCCTAGGGAGATTAGAGTATCGGTCGA”, for which the binding signal was found to be 2.71 log2 normalized intensity.
Next, “GGACCGCAGGGGGCTCCCGGACCCTGACTCGCCTAGGGAGATTAGAGTATCGGTCGA”: 0.458 log2 normalized intensity; “CCCACAGAGGGGGTTTGTTTTTTGCCCTTTGCCTAGGGAGATTAGAGTATCGGTCGA”: 4.6 log2 normalized intensity.
Consider “TATGACCTTTGCTTTTCAAGATTTTACCTAGCCTAGGGAGATTAGAGTATCGGTCGA”, for which the binding signal was 2.14 log2 normalized intensity.
Next, “ATGAAGATATATTCCTTCAGGAAGGCCTGTGCCTAGGGAGATTAGAGTATCGGTCGA”: 0.708 log2 normalized intensity.
In the case of “ATTTCTGTTGTTGATTTAACATTTGTGATCGCCTAGGGAGATTAGAGTATCGGTCGA”, the binding signal worked out at 1.92 log2 normalized intensity.
With “TTCACCCCATTTTGTCCCTCCCTGCAGCTGGCCTAGGGAGATTAGAGTATCGGTCGA”, the binding signal is 4.07 log2 normalized intensity.
As for “GTCAAGTAGAGACCTGTCTTCCTGGTGACCGCCTAGGGAGATTAGAGTATCGGTCGA”, the binding signal was 2.19 log2 normalized intensity.
Regarding “CAGCCTGGAGGAGGGCGAGGCCGAGCCTCAGCCTAGGGAGATTAGAGTATCGGTCGA”, the binding signal came out at -0.906 log2 normalized intensity.
With “CAGTTTGAAATTAGGCAATATGAGTAGAGCGCCTAGGGAGATTAGAGTATCGGTCGA”, the binding signal came out at -0.693 log2 normalized intensity.
For “TGTCATCTAGACCTGGACTTGAAGCCAGACGCCTAGGGAGATTAGAGTATCGGTCGA”, the binding signal came to -0.168 log2 normalized intensity.
On to “GGGCGTGTGTTAGACTTTGGACCTGGCCTGGCCTAGGGAGATTAGAGTATCGGTCGA”, for which the binding signal worked out at 7.25 log2 normalized intensity.
Next, “GGTATGTTAGATTAGTGTGCAGCTTTGTGTGCCTAGGGAGATTAGAGTATCGGTCGA”: 2.1 log2 normalized intensity.
For the sequence “GGCCTTGGGCCACCTGAGACAGTTTATGCCGCCTAGGGAGATTAGAGTATCGGTCGA”, the binding signal was -0.994 log2 normalized intensity.
Next, “TGGATGGGGGAGGGGACTTCGCTGGAGGTGGCCTAGGGAGATTAGAGTATCGGTCGA”: -0.382 log2 normalized intensity; “TGATAGCCTTTTACCTTGGCAGCCACTGAGGCCTAGGGAGATTAGAGTATCGGTCGA”: -0.876 log2 normalized intensity; “CACCTGTGTCAACATGGACTTTGTTGTTTGGCCTAGGGAGATTAGAGTATCGGTCGA”: 4.33 log2 normalized intensity.
For “AATAGTGACCTCTGCTGGCCAGTGGAAAACGCCTAGGGAGATTAGAGTATCGGTCGA”, the binding signal was found to be 1.08 log2 normalized intensity.
Take “CTTACTTGGCCTGTTTGCTGAAGGCCATGCGCCTAGGGAGATTAGAGTATCGGTCGA”: the binding signal is 0.0452 log2 normalized intensity.
With “GAGAAGTGAACTTTGCCCTCTCTTTCTGGAGCCTAGGGAGATTAGAGTATCGGTCGA”, the binding signal is 7.55 log2 normalized intensity.
Then “CAAACGAGACTTTGGACTTTGGACTTGGGAGCCTAGGGAGATTAGAGTATCGGTCGA”, with 10.5 log2 normalized intensity; and “CTTGGGGTCAAAGTACATCCCCTAAAACATGCCTAGGGAGATTAGAGTATCGGTCGA”, with 5.71 log2 normalized intensity; and “GAATAATCCCCTCCTGGACTTTGGTCTCATGCCTAGGGAGATTAGAGTATCGGTCGA”, with 7.15 log2 normalized intensity.
Regarding “CAGGGTGGGGTCTCGCTGCTTCGGCCTTTGGCCTAGGGAGATTAGAGTATCGGTCGA”, the binding signal stood at 1.33 log2 normalized intensity.
With “TTCTCCAGGAAGTTCAGGCCTCGGCTTCATGCCTAGGGAGATTAGAGTATCGGTCGA”, the binding signal was -0.98 log2 normalized intensity.
“GGAGACCACTGGTGTAAGCTCTGGAGTCCAGCCTAGGGAGATTAGAGTATCGGTCGA”: the binding signal came out at 0.767 log2 normalized intensity.
As to “TTTGGAATTGTGTCACTCCCCAGGAATGTGGCCTAGGGAGATTAGAGTATCGGTCGA”, the binding signal is 1.89 log2 normalized intensity.
As for “CAAATAAACCTTTGACCAATTGACCCTATCGCCTAGGGAGATTAGAGTATCGGTCGA”, the binding signal turned out to be 3.78 log2 normalized intensity.
For the sequence “CGACCTCCCCGTCACCCTCCCCGCCACCCCGCCTAGGGAGATTAGAGTATCGGTCGA”, the binding signal is 6.67 log2 normalized intensity.
Next, “TCAGCCTTAACTCAAAAGGCCAAAGTCCAAGCCTAGGGAGATTAGAGTATCGGTCGA”: 8.38 log2 normalized intensity.
